Fam108B counter: mouse Fam108B serine hydrolase inhibitors, primary screen, counter-screen for RBBP9 inhibitor project, biochemical, fluorescence polarization | recombinant Fam108B, FP-Rh probe fluorescence polarization | inhibition, % at 9.51 µM | actives 0.33% (n = 300,000) | AID 1947, 2009;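 active = inhibition above the screen mean inhibition plus 3 SD, computed separately per campaign, cut at about 18% in these data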;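 also: inhibitors lower polarization as less probe binds the enzyme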
LYPLA1 counter: LYPLA1 inhibitors, primary screen, counter-screen for PME1 inhibitor project, biochemical, fluorescence polarization, FP-Rh probe ABPP; inhibition, % at 5.9 µM; AID 2174, 2009; Acyl-protein thioesterase 1 (Homo sapiens), O75608; actives 0.16% (n = 320,000); recombinant LYPLA1;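 active = inhibition above the mean of all tested compounds plus 3 SD, set per campaign, cut at about 14% in these data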;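 also: inhibitors block serine hydrolase probe labeling of LYPLA1 so polarization falls; 0% = enzyme with DMSO and 100% = wells lacking LYPLA1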
PME-1 primary: PME-1 inhibitors via competitive probe labeling, primary screen, biochemical, fluorescence polarization, FP-Rh probe, HTS | Protein phosphatase methylesterase 1 (Homo sapiens), Q9Y570 | actives 0.53% (n = 320,000) | recombinant PME-1 | inhibition, % at 5.9 µM;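 active = inhibition above the campaign mean of all compounds plus 3 SD, cut at about 26% in these data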;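 also: competitive labeling of PME-1 active site by serine hydrolase directed probe; 0% = PME-1 with DMSO and 100% = wells lacking PME-1 enzyme; inhibitors block probe labeling so polarization falls and inhibition rises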
Target sequence (Q9Y570 whole entry, looked up): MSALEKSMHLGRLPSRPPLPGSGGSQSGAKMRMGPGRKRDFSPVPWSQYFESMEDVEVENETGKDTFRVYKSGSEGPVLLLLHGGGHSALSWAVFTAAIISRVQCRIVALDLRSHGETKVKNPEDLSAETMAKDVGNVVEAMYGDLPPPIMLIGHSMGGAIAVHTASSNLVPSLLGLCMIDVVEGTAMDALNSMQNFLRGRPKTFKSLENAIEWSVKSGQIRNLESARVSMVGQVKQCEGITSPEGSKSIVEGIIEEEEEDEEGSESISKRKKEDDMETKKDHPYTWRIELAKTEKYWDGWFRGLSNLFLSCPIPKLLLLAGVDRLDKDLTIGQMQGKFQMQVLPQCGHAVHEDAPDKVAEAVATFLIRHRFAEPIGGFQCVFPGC
LYPLA2 counter: LYPLA2 inhibitors, primary screen, counter-screen for PME1 inhibitor project, biochemical, fluorescence polarization, FP-Rh probe ABPP; Acyl-protein thioesterase 2 (Homo sapiens), O95372; recombinant LYPLA2; inhibition, % at 5.9 µM; actives 0.38% (n = 320,000);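 active = inhibition above the screen-wide mean plus 3 SD, limit set per campaign, cut at about 26% in these data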;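 also: 0% = LYPLA2 with DMSO and 100% = wells lacking LYPLA2 enzyme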
Target sequence (O95372 whole entry, looked up): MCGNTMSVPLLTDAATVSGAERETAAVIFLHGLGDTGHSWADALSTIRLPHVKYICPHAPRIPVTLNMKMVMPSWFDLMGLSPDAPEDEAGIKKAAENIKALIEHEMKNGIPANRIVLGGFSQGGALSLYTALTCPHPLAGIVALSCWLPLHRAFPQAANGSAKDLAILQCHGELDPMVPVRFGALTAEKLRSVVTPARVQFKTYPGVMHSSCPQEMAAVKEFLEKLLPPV
PAD4 FP inh: human PAD4 inhibitors, primary screen, biochemical, fluorescence polarization, 1536-well format; AID 485272, 2010; actives 0.41% (n = 330,000); Protein-arginine deiminase type-4 (Homo sapiens), Q9UM07; recombinant PAD4, RCA probe fluorescence polarization; inhibition, % at 6.36 µM;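 active = percent inhibition above a cutoff equal to the mean of all tested compounds plus 3 SD, cut at about 15% in these data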;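 also: 0% = PAD4 with RCA probe and DMSO and 100% = probe without PAD4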
GSTO1 counter: inhibitors of recombinant GSTO1, primary screen, counter-screen for RBBP9 inhibitor project, biochemical, fluorescence polarization | Glutathione S-transferase omega-1 (Homo sapiens), P78417 | activity-based probe fluorescence polarization | inhibition, % at 5.96 µM | actives 1.1% (n = 300,000) | AID 1974, 2009;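 active = inhibition above the campaign mean inhibition plus 3 SD, cut at about 35% in these data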;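 also: 0% = GSTO1-1 with DMSO and 100% = wells lacking GSTO1-1 enzyme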
The depositor's hits bear a star; x = no result shown. Rows were chosen to be rich in hits. Some 1.7% of all compounds tested hit in one or more screens of this group.

SMILES	Fam108B counter	LYPLA1 counter	PME-1 primary	LYPLA2 counter	PAD4 FP inh	GSTO1 counter
COC(=O)Nc1ccccc1C(=O)N1CCC(O)(c2ccc(Cl)cc2)CC1	0.6	-1.6	17.1	-10.3	-1.4	0.0
Cc1ccc(N2C(=O)c3ccccc3C2C(=O)c2cc(C)ccc2O)cc1 (centres undefined)	-1.2	-3.4	-3.2	-7.9	5.0	35.0*
Cn1ccnc1C(=O)c1cccc(Br)c1	4.0	-0.6	-4.0	-2.6	-2.8	1.7
Cc1ncn(-c2ccc(C(=O)Oc3ccccc3)cn2)n1	2.5	-0.1	5.7	3.4	1.6	8.9
COc1cc(/C=C2\CCc3c2nc2ccccc2c3C(=O)O)cc(OC)c1OC	10.7	-4.8	-6.0	2.8	3.5	35.1*
COc1ccc(CNC(=O)Cn2cnc3c(NCc4ccccc4)ncnc32)cc1	x	x	x	x	-1.9	x
CCCn1c(CNc2ccccc2O)nc2ccccc21	11.8	-2.5	5.2	2.8	4.5	34.8*
CC(=O)Oc1cc(O)c2c(=O)c(OC(C)=O)c(-c3ccc(OC(C)=O)c(OC(C)=O)c3)oc2c1	-2.4	-13.0	14.3	-13.5	-8.9	60.3*
Cc1ccoc1C(=O)NCCCNC(=O)c1occc1C	3.6	-1.8	-2.4	-3.4	-13.9	34.8*
CCn1nc(C)cc1-c1n[nH]c(=S)n1N	3.3	-1.9	-1.2	-4.2	1.4	4.2
Fc1cc(F)c2nc(Nc3nc4cc5c(cc4s3)OCO5)sc2c1	13.2	-13.4	48.6*	-16.9	-3.2	25.0
CCN(CC)c1ccc(/C=N/NC(=O)Cc2nnc(NC(=O)Nc3ccccc3)s2)cc1	47.4*	-24.6	37.4*	-13.6	-11.1	-10.8
Oc1cc2c(cc1O)C1c3ccc(O)c(O)c3OCC1(O)C2 (centres undefined)	-6.5	0.6	-7.9	3.1	3.5	49.0*
Cc1nc([N+](=O)[O-])cn1CC(=O)c1ccccc1	-2.9	-2.7	-3.1	0.1	-0.4	-3.7
CCCOc1cc(N)ccc1C(=O)OCCN(CC)CC	-2.4	2.4	-0.1	0.7	-2.0	5.8
C=CC[C@@H](CC(=O)N[C@@H](CO)Cc1ccccc1)C(=O)N[C@@H](COC(=O)[C@H](CC=C)CC(=O)OC(C)(C)C)Cc1c[nH]c2ccccc12	x	x	x	x	6.7	x
COc1ccc(NC(=O)CSc2ccc3nnc(CCNC(=O)c4ccccc4)n3n2)cc1OC	2.4	-1.3	-2.2	-3.2	-3.3	4.7
C/C(=N\Nc1ccccc1C(=O)O)c1ccncc1	-1.1	4.2	73.2*	-1.9	-3.8	-1.2
Cc1ccc(NC(=O)CN2C(=O)CSc3ccc(S(=O)(=O)N4CCCCC4)cc32)cc1	2.5	-2.8	2.2	0.7	4.0	-1.9
CCNCc1ccccc1OCc1ccccc1	-6.3	-5.9	3.5	-11.8	0.0	7.0
COc1ccc(OC)c(N2C(=O)CC(Cc3ccc(C)cc3)C2=O)c1 (centres undefined)	-1.2	-4.8	31.5*	2.0	0.2	-2.2
CCCc1cc(=O)[nH]c(SCC(=O)NCCN2C(=O)CSC2=O)n1	x	x	x	x	2.4	x
Nc1nc(-c2ccco2)c(-c2ccco2)s1	13.8	-2.6	0.9	-2.4	-3.0	21.7
COCCCNc1nc2ccccc2nc1NS(=O)(=O)c1ccc(OC)cc1	-2.6	1.4	1.7	2.1	-0.6	1.6
O=C(c1cc(-c2ccncc2)nc2ccccc12)N1CCN(c2ccc(N3CCOCC3)nn2)CC1	2.3	-1.2	-3.5	3.0	-3.2	-0.5
SMILES	Fam108B counter	LYPLA1 counter	PME-1 primary	LYPLA2 counter	PAD4 FP inh	GSTO1 counter
O=C1COc2ccc(S(=O)(=O)NCc3ccccc3)cc2N1	-4.9	3.9	4.0	2.2	-9.3	35.6*
Cc1ccc(Nc2cc(C)c3c(O)cccc3n2)cc1C	4.2	-7.3	30.7*	7.6	-4.9	-3.5
O=C(NCCc1ccccc1)c1ccc2nc(-c3ccco3)c(-c3ccco3)nc2c1	10.7	-6.5	30.0*	12.5	-19.3	45.9*
C=CCN1C=C2C(=O)C(C)(OC(=O)C3CCCC3)C(=O)C(c3ccccc3)=C2C=C1CCCC(=O)OC (centres undefined)	0.3	1.7	-1.7	-1.7	-16.6	26.7
CCOC(=O)C(C)(C)N(Cc1ccc(Cl)cc1)S(=O)(=O)c1ccc(Cl)c([N+](=O)[O-])c1	1.6	0.2	-0.5	3.2	1.1	65.3*
Oc1ccc(-c2cnc(-c3ccc(O)cc3)nc2)cc1	-7.3	-1.4	35.7*	9.2	-1.0	-17.1
O=C(OC[C@H]1O[C@@H](OC(=O)c2cc(O)c(O)c(OC(=O)c3cc(O)c(O)c(O)c3)c2)[C@H](OC(=O)c2cc(O)c(O)c(OC(=O)c3cc(O)c(O)c(O)c3)c2)[C@@H](OC(=O)c2cc(O)c(O)c(OC(=O)c3cc(O)c(O)c(O)c3)c2)[C@@H]1OC(=O)c1cc(O)c(O)c(OC(=O)c2cc(O)c(O)c(O)c2)c1)c1cc(O)c(O)c(OC(=O)c2cc(O)c(O)c(O)c2)c1	64.9*	-0.5	26.2*	17.4	-55.1	34.7
COc1ccccc1-c1noc(-c2cc(OC)c(OC)c(OC)c2)n1	-0.5	-2.6	-5.7	-1.1	-3.6	-6.7
N#Cc1cnn2ccc(-c3cc(N4CCOCC4)ccc3[N+](=O)[O-])nc12	1.6	0.1	-2.0	-2.3	-4.2	0.8
COCCNC(=O)COc1ccc(Br)cc1Cl	-2.5	2.3	-4.0	1.4	-0.2	0.0
CN(C)c1ccc(CNC(=O)CN(C)S(=O)(=O)c2cccc3cccnc23)cc1	-1.8	0.9	33.3*	-1.8	-0.2	-4.7
Cc1cc(C)c(C#N)c(SCc2nc3ccccc3[nH]2)n1	0.9	5.2	28.8*	7.6	-1.1	-5.6
O=C1C2C(C(=O)N1Cc1cccnc1)C1C=CC2C12CC2 (centres undefined)	-1.2	-3.9	0.3	0.2	2.0	-0.1
O=C(CN1C(=O)NC2(CCCc3ccccc32)C1=O)N1CCN(c2cccc(C(F)(F)F)c2)CC1 (centres undefined)	x	1.9	1.8	13.2	-2.6	x
Cn1c2ccccc2c2cc(/C=N/NC(=O)c3ccc(O)cc3O)ccc21	15.3	-13.8	46.6*	-18.1	-5.1	-50.5
COC(=O)[C@H](CO)NS(=O)(=O)c1ccc(C)cc1	x	x	x	x	4.7	x
CCc1nc(Nc2ccc3c(c2)OCO3)c2oc3ccccc3c2n1	3.3	5.3	31.5*	8.0	-2.5	4.7
COc1ccc(/C=N/Nc2cc(N(C)C)nc(N(C)C)n2)cc1	-0.3	-2.0	6.3	-1.4	-9.3	52.4*
O=C1c2cccc3c([N+](=O)[O-])ccc(c23)C(=O)N1c1ccc(Cl)cn1	7.3	-10.0	27.6*	-6.3	4.5	-55.1
COc1cc2c(cc1OC)CN(C(=O)CCNC(=O)c1ccccc1Cl)CC2	x	x	x	x	-2.5	x
CCOC(=O)c1ccccc1OCc1cc(/C=N/n2cncn2)ccc1OC	0.8	-1.7	4.3	5.8	1.0	-0.9

Screens from PubChem BioAssay.
